Data reported in the supplement of paper PMC10681739.

What follows are sequences tested against T1, ETS1 (UniProt P14921) (assay: ETS1 binding intensity (PBM fluorescence), ETS1 alone (arbitrary fluorescence units); higher = stronger binding). Details: ETS1 concentration 1 nM; RUNX1 concentration 0 nM.
T1 sequence: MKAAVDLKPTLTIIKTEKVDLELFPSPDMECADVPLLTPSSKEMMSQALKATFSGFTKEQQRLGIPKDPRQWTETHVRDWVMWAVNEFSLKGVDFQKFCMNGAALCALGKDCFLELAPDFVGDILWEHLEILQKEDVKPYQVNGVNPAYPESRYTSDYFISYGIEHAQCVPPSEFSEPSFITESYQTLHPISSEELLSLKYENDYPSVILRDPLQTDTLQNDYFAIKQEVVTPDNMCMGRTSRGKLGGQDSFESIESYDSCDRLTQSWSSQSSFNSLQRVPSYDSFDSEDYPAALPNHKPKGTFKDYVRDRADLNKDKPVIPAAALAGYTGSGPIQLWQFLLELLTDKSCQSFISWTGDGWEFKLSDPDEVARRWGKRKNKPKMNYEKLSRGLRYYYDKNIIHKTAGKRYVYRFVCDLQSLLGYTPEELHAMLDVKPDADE
In the case of AAGTGAAGAGCTTCCGCCGGGAGACCGCGGCTGCAG, the ETS1 binding intensity is reported as 592. GTTTCTCTGGCCAGGAAATTGAGGTTTCTGTTAGTC showed an ETS1 binding intensity of 2010. In the case of CTGCTAGCGGAAGCAGCCAAGCCCACAGGCTCCAGG, the ETS1 binding intensity is reported as 942. TCCGGAAGTCGGAGGAACACCCCAGCCGCCGCAGCC was tested, and the ETS1 binding intensity was 1840. CTGCCCACCGGAAACGATGGCGCGAGGCCGCAGAGC gave an ETS1 binding intensity of 6160. TACAACTTGCAACGGAAACCACTTCAGGTTCATTAC gave an ETS1 binding intensity of 1320. Work on ATCTTCAGGAAGCGGTATCAACCTGAAAACCACCAC yielded an ETS1 binding intensity of 561. ACCCACCCGGAAGTCCTCCTGGCCCACAAGCTCCGC gave an ETS1 binding intensity of 2360. CCGCTGACATCCGCTTGGCCTGCGGCTTCTTTCTGT gave an ETS1 binding intensity of 715. GCACCCGGCACTACTTCCCGACCCGCATCCCCCGCC showed an ETS1 binding intensity of 689. With CTTTGCTGCCGCCTTCCTGTGCGGGGCCGTGGCGGC the ETS1 binding intensity was 493. TACCTACAGGAAATGAGACACACCGCAGGCCGATCC showed an ETS1 binding intensity of 2130. With AGAACAGCAGGAAATAAATACCCACCTCAGGACTGC the ETS1 binding intensity was 959. For ACAGGAAATGTTAGAGGTTGAGTTAGCGGTTATGAG, the ETS1 binding intensity was 1620. Work on TCCCGAGAGCCGGAAGCAGCCGCAGGCCCCGCCACA yielded an ETS1 binding intensity of 3950. With ACCAGAACAGGAAATGTTAGTGGTTGAGTTAACGGT the ETS1 binding intensity was 3760. GCCCGGAAGCGCGACGCTGGAGCTGCGGGGTTACCA was tested, and the ETS1 binding intensity was 773. With AGGAGAAGGAAGAGGATGTTGAGGTTGGGGGAAACC the ETS1 binding intensity was 1610. GCACCGTACCCGGAACTGCTCCCTCCCGCAGGCGCA gave an ETS1 binding intensity of 539. In the case of CCTTCCTTCCGGGGTCGGCCCCGCCCGCAAGCGCCG, the ETS1 binding intensity is reported as 441. AACCTAGAAAAGGAAGCTGCGGTTTTTCAGGGTATG was tested, and the ETS1 binding intensity was 697. Sequence GACAGGAAGCCCGCGGCAGCCTCCGTGGTTGCAGAT has an ETS1 binding intensity of 562. Sequence TGGAGTGAAGCGGCTTCCTTGCGGTTGTGTGCGTGT has an ETS1 binding intensity of 403. Sequence GTGTGCGTGAGAAGAGGAAGTGGTTAGGAAGACACA has an ETS1 binding intensity of 4030. In the case of CAGCGGAAGAAAGACCTGCCACCTCCACCACAAAGA, the ETS1 binding intensity is reported as 440. In the case of GAAATGAGAGAACGGAAACCACAAGTCAAGGGGCTT, the ETS1 binding intensity is reported as 1460. AGCCAACAGGAAGCTGCAGAGACTAAACCACAGCAA was tested, and the ETS1 binding intensity was 1150. Work on TCATAAGGAAGTGGAGTGTAGTAACCACAGGCCCCG yielded an ETS1 binding intensity of 417. In the case of CAGCTTTCCGGCCTGCAGCACAGGCAATGTGGTTTT, the ETS1 binding intensity is reported as 341. For TGACTTCCGGTCCGTAGTGGGGCCTGCGGTGGGAGT, the ETS1 binding intensity was 3690. CCAGCAAAGGAAGCTTGGTCAACCACAGCAGCCTGT showed an ETS1 binding intensity of 393. GAAGAGAAAGGAAACGGCTCGCGGTTTCTGGGGTTC gave an ETS1 binding intensity of 822. GCGCCCCGCTTCCGGGGCCGCCCTAAACCGCGGCCG showed an ETS1 binding intensity of 944. Sequence TGGAGAGCACAGGAAGTGGCCCACAGCCCAGGCCAA has an ETS1 binding intensity of 5790. CAGTGCCAGCCGGAACTTGTGGTTCGGACCGTGGGT gave an ETS1 binding intensity of 882. Sequence GCCCCAGCCCCCGGATGTGGTGACAGAATCGATACT has an ETS1 binding intensity of 3220. Sequence AGCCCGCCGGAAACTAGCGTCACCGCGCCAAGGTTC has an ETS1 binding intensity of 1440. TGGCGGGAGAACTTCCCCCTGTGCGGTCGCGACGTG showed an ETS1 binding intensity of 444. GGGGCTCCGCAGGAAGTAGGGCTCCCACAACTTTGC showed an ETS1 binding intensity of 2970. CCTCACCCAGGAAGTGGCTGCGGCTGTCTCAGGGTT gave an ETS1 binding intensity of 2450.
